Results filed as inconclusive are left out. Calls of active or inactive are those of the source. Calls follow the shape of the dose curve; as a rule, active = well fitted curve in the direction sought with a large enough effect; inconclusive = small, poorly fitted or top-dose-only effect, or another doubt; inactive = no such curve, though single readings can be large; an effect the other way counts as inactive or inconclusive.
Assays:
[1] = qHTS of pediatric cancer cell lines to identify multiple opportunities for drug repurposing: Confirmatory screen for DAOY cells (AID 1347114); settings: DAOY medulloblastoma cells viability, cytotoxicity qHTS; series mostly up to 45.9 µM; also: nearly all actives have a fitted effect of over 65% in size; also: potency is read from the fitted curve at half-maximal effect
How it was run: (§1)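 Viability measured as metabolically active cells via CellTiter-Glo luminescence following 48 hours of compound exposure, 11-point dilutions in confirmatory testing. 500-1,000 cells/well plated 5 hours before dosing; controls were DMSO and 2.3 µM bortezomib.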

[2] = qHTS of pediatric cancer cell lines to identify multiple opportunities for drug repurposing: Confirmatory screen for NB-EBc1 cells (AID 1347115); settings: NB-EBc1 neuroblastoma cells, viability (cytotoxicity); series mostly up to 45.9 µM;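 also: cells exposed to compound for 48 h before the viability read; nearly all actives have a fitted effect of over 45% in size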; also: potency is read from the fitted curve at half-maximal effect
How it was run: (§2)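 Cells (500-1,000/well) rested 5 h, then received compounds for 48 h; metabolically active cells were measured by CellTiter-Glo luminescence. Final concentrations spanned up to 46 µM (MIPE, 11-point) or 0.59 nM-46 µM (NPC, 8-point) in primary screens, 11-point in follow-ups.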

[3] = qHTS of pediatric cancer cell lines to identify multiple opportunities for drug repurposing: Confirmatory screen for SJ-GBM2 cells (AID 1347116); settings: SJ-GBM2 glioblastoma cells, viability; series mostly up to 45.9 µM; also: nearly all actives have a fitted effect of over 60% in size; also: potency is read from the fitted curve at half-maximal effect
How it was run: as §1

[4] = qHTS of pediatric cancer cell lines to identify multiple opportunities for drug repurposing: Confirmatory screen for BT-37 cells (AID 1347117); settings: BT-37 pediatric cancer cells, viability; activity change, negative = cytotoxic: at 45.9 µM (top of the series); also: nearly all actives have a fitted effect of over 55% in size; also: potency is read from the fitted curve at half-maximal effect
How it was run: as §2

[5] = qHTS of pediatric cancer cell lines to identify multiple opportunities for drug repurposing: Confirmatory screen for TC32 cells (AID 1347118); settings: TC32 Ewing sarcoma cells viability qHTS; series mostly up to 45.9 µM;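 also: cells exposed to compound for 48 h before the read; nearly all actives have a fitted effect of over 65% in size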; also: potency is read from the fitted curve at half-maximal effect
How it was run: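 Measured quantity: luminescence from CellTiter-Glo, reflecting metabolically active TC32 cells following 48 h of compound. Curves came straight from multi-point titrations, with 8 or 11 points in primary and 11 in confirmatory screening.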

[6] = qHTS of pediatric cancer cell lines to identify multiple opportunities for drug repurposing: Confirmatory screen for MG 63 (6-TG R) cells (AID 1347119); settings: MG-63 (6-TG resistant) osteosarcoma viability; series mostly up to 45.9 µM; also: nearly all actives have a fitted effect of over 55% in size; also: potency is read from the fitted curve at half-maximal effect
How it was run: as §2

[7] = qHTS of pediatric cancer cell lines to identify multiple opportunities for drug repurposing: Confirmatory screen for U-2 OS cells (AID 1347122); settings: U-2 OS osteosarcoma cell viability; series mostly up to 45.9 µM; also: nearly all actives have a fitted effect of over 65% in size; also: potency is read from the fitted curve at half-maximal effect
How it was run: as §2

[8] = qHTS of pediatric cancer cell lines to identify multiple opportunities for drug repurposing: Confirmatory screen for Rh41 cells (AID 1347123); settings: Rh41 rhabdomyosarcoma cells, viability/cytotoxicity qHTS; series mostly up to 45.9 µM;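 also: 48 h compound exposure; nearly all actives have a fitted effect of over 60% in size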; also: potency is read from the fitted curve at half-maximal effect
How it was run: as §2

[9] = qHTS of pediatric cancer cell lines to identify multiple opportunities for drug repurposing: Confirmatory screen for RD cells (AID 1347124); settings: RD rhabdomyosarcoma cell viability; series mostly up to 45.9 µM;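 also: cells exposed to compound for 48 h before viability readout; nearly all actives have a fitted effect of over 65% in size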; also: potency is read from the fitted curve at half-maximal effect
How it was run: as §2

[10] = qHTS of pediatric cancer cell lines to identify multiple opportunities for drug repurposing: Confirmatory screen for Rh18 cells (AID 1347125); settings: Rh18 rhabdomyosarcoma cells, viability; series mostly up to 45.9 µM; also: nearly all actives have a fitted effect of over 55% in size; also: potency is read from the fitted curve at half-maximal effect
How it was run: as §2

[11] = qHTS of pediatric cancer cell lines to identify multiple opportunities for drug repurposing: Confirmatory screen for Rh30 cells (AID 1347126); settings: Rh30 rhabdomyosarcoma cell viability; series mostly up to 45.9 µM; also: nearly all actives have a fitted effect of over 55% in size; also: potency is read from the fitted curve at half-maximal effect
How it was run: as §2

[12] = qHTS of pediatric cancer cell lines to identify multiple opportunities for drug repurposing: Confirmatory screen for Saos-2 cells (AID 1347127); settings: Saos-2 osteosarcoma cell viability; series mostly up to 45.9 µM; also: nearly all actives have a fitted effect of over 60% in size; also: potency is read from the fitted curve at half-maximal effect
How it was run: as §2

[13] = qHTS of pediatric cancer cell lines to identify multiple opportunities for drug repurposing: Confirmatory screen for OHS-50 cells (AID 1347128); settings: OHS-50 osteosarcoma cells viability; series mostly up to 45.9 µM; also: potency is read from the fitted curve at half-maximal effect
How it was run: as §2

[14] = system: Zika virus NS2B-NS3 protease; test: Primary screen GU AMC qHTS for Zika virus inhibitors (AID 1347154); settings: Zika NS2B-NS3 unlinked protease, AMC fluorogenic substrate; series mostly up to 54.1 µM; also: nearly all actives have a fitted effect of over 70% in size
How it was run: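 Fluorogenic AMC-substrate cleavage by noncovalent NS2B-NS3 protease complex (25 nM, pH 8.0 Tris buffer with Tween 20) followed for 15 minutes at room temperature (~20% conversion). Percent inhibition from ex340/em450 signal change, fitted by 4-parameter Hill equation.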

[15] = qHTS of pediatric cancer cell lines to identify multiple opportunities for drug repurposing: Confirmatory screen for control Hh wild type fibroblast cells (AID 1347121); settings: viability qHTS; series mostly up to 45.9 µM; also: potency is read from the fitted curve at half-maximal effect; nearly all actives have a fitted effect of over 70% in size
How it was run: as §2

SMILES | Potency [1] | Potency [2] | Potency [3] | Potency [4] | Potency [5] | Potency [6] | Potency [7] | Potency [8] | Potency [9] | Potency [10] | Potency [11] | Potency [12] | Potency [13] | Potency [14] | Potency [15]
COC(=O)[C@@H]1[C@H]2C[C@@H]3c4[nH]c5ccccc5c4CCN3C[C@@H]2CC[C@@H]1O | inactive | inactive | inactive | inactive | inactive | inactive | inactive | inactive | inactive | inactive | inactive | inactive | inactive | inactive | –
COc1cc2c(cc1OC)[C@@H]1C(=O)c3ccc4c(c3O[C@@H]1CO2)C=CC(C)(C)O4 | 185 nM (active) | 827 nM (active) | – | 2080 nM (active) | – | 104 nM (active) | – | 13100 nM (active) | – | – | 1850 nM (active) | 3690 nM (active) | inactive | inactive | 293 nM (active)
CN(C)c1ccc(C(=O)NCCCCCCC(=O)NO)cc1 | 3290 nM (active) | – | – | 1650 nM (active) | 1650 nM (active) | 1470 nM (active) | – | – | 2330 nM (active) | 1470 nM (active) | 3290 nM (active) | 2930 nM (active) | – | inactive | –
CC(C)N1[N]C(=C2C=c3cc(O)ccc3=N2)c2c(N)ncnc21 | 5220 nM (active) | – | 4140 nM (active) | – | 1170 nM (active) | 414 nM (active) | – | – | 11700 nM (active) | 6570 nM (active) | 1650 nM (active) | 10400 nM (active) | – | inactive | –
C[C@H](NCc1ccc2c(c1)nc(NC(=O)c1ccc(-c3cn[nH]c3)s1)n2CCc1ccccc1)C(C)(C)C | 2930 nM (active) | – | 928 nM (active) | – | 928 nM (active) | 2330 nM (active) | 1170 nM (active) | – | 1170 nM (active) | 3290 nM (active) | 4140 nM (active) | 1470 nM (active) | 1470 nM (active) | inactive | –

Source: PubChem BioAssay (NCATS)
